Laboratory results: article PMC4336329 (PLoS ONE, 2015)
Among all 310,000 compounds or so, about 14,000 (4.5%) showed an effect of 50% or more. The effect is printed as a negative number. The entries come from a sample that favours strong results as a whole.

The compounds below were run against human ether-à-go-go-related gene (hERG) potassium channel (human, UniProt Q12809) (assay: primary screen, population patch clamp on CHO cells stably expressing hERG; higher = less effect of the substance).
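Also: peak tail current of the secondary pulse compared with the same well before compound.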

Chain of human ether-à-go-go-related gene (hERG) potassium channel (Q12809 whole entry, looked up): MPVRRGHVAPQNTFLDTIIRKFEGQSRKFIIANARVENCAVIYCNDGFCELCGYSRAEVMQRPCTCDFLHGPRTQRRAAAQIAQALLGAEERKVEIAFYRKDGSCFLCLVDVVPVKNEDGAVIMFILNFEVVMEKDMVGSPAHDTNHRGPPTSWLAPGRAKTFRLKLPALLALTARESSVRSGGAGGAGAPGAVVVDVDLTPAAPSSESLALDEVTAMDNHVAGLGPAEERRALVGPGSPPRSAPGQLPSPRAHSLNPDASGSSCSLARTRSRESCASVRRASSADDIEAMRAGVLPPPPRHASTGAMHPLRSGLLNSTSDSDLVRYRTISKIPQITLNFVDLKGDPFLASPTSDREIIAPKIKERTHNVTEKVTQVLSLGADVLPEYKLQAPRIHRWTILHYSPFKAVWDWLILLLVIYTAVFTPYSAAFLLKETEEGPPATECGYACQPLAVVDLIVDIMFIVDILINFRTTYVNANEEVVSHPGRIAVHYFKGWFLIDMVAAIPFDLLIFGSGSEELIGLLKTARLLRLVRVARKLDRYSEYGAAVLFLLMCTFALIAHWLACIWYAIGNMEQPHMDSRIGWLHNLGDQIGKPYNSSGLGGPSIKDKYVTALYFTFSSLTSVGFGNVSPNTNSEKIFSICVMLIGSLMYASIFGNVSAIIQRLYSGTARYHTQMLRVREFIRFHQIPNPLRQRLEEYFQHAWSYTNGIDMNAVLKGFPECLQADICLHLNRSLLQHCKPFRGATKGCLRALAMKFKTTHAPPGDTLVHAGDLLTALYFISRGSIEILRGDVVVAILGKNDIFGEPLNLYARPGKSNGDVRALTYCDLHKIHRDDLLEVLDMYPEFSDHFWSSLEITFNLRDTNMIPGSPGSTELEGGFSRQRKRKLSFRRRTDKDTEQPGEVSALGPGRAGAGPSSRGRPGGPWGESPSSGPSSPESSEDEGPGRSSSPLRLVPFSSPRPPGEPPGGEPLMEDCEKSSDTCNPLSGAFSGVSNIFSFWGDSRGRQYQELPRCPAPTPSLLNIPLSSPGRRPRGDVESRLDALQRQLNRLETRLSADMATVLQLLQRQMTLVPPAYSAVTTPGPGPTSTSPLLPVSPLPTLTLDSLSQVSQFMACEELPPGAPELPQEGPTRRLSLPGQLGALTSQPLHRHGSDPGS

Compound | hERG current change (%, negative = inhibition) at 10uM [%]
CCc1nn(CCCC(=O)NCc2ccc(C)cc2)c(=O)c2cc3occc3n12 | -8.1
Cn1c(CS(=O)Cc2c(Cl)cccc2Cl)nnc1SCc1ccc(Cl)cc1 (centres unmarked) | -56.2
Cc1ccc(C)c(N2CCN(c3ncccc3[N+](=O)[O-])CC2)c1 | 2.42
O=C(C/C=N/OCc1ccc(Cl)cc1Cl)c1ccccc1 | -6.79
CCOC(=O)c1ccc(CC2SC(N)=NC2=O)cc1 (centres unmarked) | 2.63
O=C(NC(=S)N(Cc1ccccc1)Cc1ccccc1)C1CCCCC1 | 12.6
N#CC(CO)(Cc1ccc(OC(F)F)cc1)c1nc2ccccc2[nH]1 (centres unmarked) | -52
O=C(CC1Nc2ccccc2NC1=O)c1ccccc1 (centres unmarked) | -2.01
C=CCc1cc(OC)ccc1OCCN(C)Cc1ccccc1.O=C(O)C(=O)O | -16.6
COc1ccc2oc(C(=O)OCC(=O)N3CCCC(C)C3)c(C)c2c1 (centres unmarked) | -39.4
CCCCCC(=O)N1CC2(CC(c3cccc(NC(=O)COc4ccc(Cl)cc4)c3)=NO2)C[C@@H]1C(N)=O (some centres unmarked) | -77
COc1ccc(C2(c3ccc(OC)cc3)NC(=O)N(CC(=O)Nc3ccc(OC(F)F)cc3)C2=O)cc1 | -19.2
COc1ccc(OC)c(CN2CCCC(C(=O)c3sccc3C)C2)c1 (centres unmarked) | -63.9
CCCOc1ccc(C2c3c(oc4cc(C)c(C)cc4c3=O)C(=O)N2CCCN(C)C)cc1OCC (centres unmarked) | 7.65
CN(Cc1nc2ccccc2c(=O)[nH]1)CC(O)COCc1ccco1 (centres unmarked) | -13.9
CCCOc1ccc2oc(=O)c3c(c2c1)CCCN3C(=O)CN1CCN(c2ncccn2)CC1 | -70.1
C#CCNC(=O)[C@H](Cc1ccc(C(=O)c2ccccc2)cc1)NC(=O)OC(C)(C)C | 19.5
CN1CCCCC1CCN1c2ccccc2Sc2ccc(S(C)=O)cc21.O=S(=O)(O)c1ccccc1 (centres unmarked) | -56
Cc1cc(C(=O)Nc2ccc(Nc3ccccc3)cc2)ccc1[N+](=O)[O-] | 17.3
O=C(Cn1c(=O)cnc2ccccc21)N1CCCc2ccccc21 | 10.8
CC(Oc1ccc(F)cc1)C(=O)Nc1cc(S(=O)(=O)N2CCOCC2)ccc1N1CCN(C)CC1 (centres unmarked) | -29.9
CCOCCc1nnc(NC(=O)C2CC(=O)N(c3ccc(OCC)cc3)C2)s1 (centres unmarked) | -18.1

Compound | hERG current change (%, negative = inhibition) at 10uM [%]
C=CCN(CC=C)CCCOc1ccccc1C(=O)OC.O=C(O)C(=O)O | -72.4
CCn1c(=O)c(C(=O)NNC(=O)c2ccccc2Cl)c(O)c2ccccc21 | 7.09
CCC1CCCCN1CCCNC(=O)c1ccc(CS(=O)(=O)c2ccccc2OC)o1 (centres unmarked) | 6.46
COc1cc(C(=O)Nc2ccccc2N2CCN(S(C)(=O)=O)CC2)cc(OC)c1OC | -29.9
CC(NC(=O)C1CCN(S(=O)(=O)N2CCC3(CC2)OCCO3)CC1)c1ccccc1 (centres unmarked) | 20.9
Cc1ccc(CCC(=O)Nc2ccc(Cl)cc2)o1 | 12.8
O=C(O)CSc1nnc(COc2cccc3ccccc23)n1Cc1ccccc1 | 21.3
CCCC(=O)C1=C(O)C(C(=O)OC)C(C)(C)CC1=NC(C)C (centres unmarked) | 15.1
CC1=C(C#N)C(c2ccccc2)C2=C(N1)c1ccccc1C2=O (centres unmarked) | 1.22
CC1CCCCC1NC(=O)CCCCCn1c(=S)[nH]c2ccccc2c1=O (centres unmarked) | 7.63
O=C(NCc1ccco1)c1cccn2c(=O)c3sccc3nc12 | -68.4
O=[N+]([O-])c1cccc(/C=N/NC2=NCCCCC2)c1 | -83
O=C(O)CCc1n[nH]c(=S)[nH]c1=O | 5.81
CC1CCCCN1CCn1c(=S)[nH]c2cc3c(cc2c1=O)OCO3 (centres unmarked) | -29
C=CCOC(=O)/C(=C\c1ccccc1)NC(=O)c1ccco1 | 1.97
O=C(Nc1ccc2c(c1)OCO2)c1ccc(CO)cc1 | 4.24
Cc1cccc(NC(=O)CSc2nnc(CNC(=O)c3ccco3)n2C)c1C | -17.3
COCCN(CC(=O)Nc1cc(Cl)ccc1-n1cncn1)Cc1nc2ccccc2c(=O)[nH]1 | -43
C=CCn1c(O)c(C(CC)=NCc2cc(OC)cc(OC)c2)c(=O)[nH]c1=O | -59
O=C(CCS(=O)(=O)Cc1ccccc1)N1CCN(c2ccc([N+](=O)[O-])cc2)CC1 | -81.6
CSc1ccccc1NC(=O)N1CCCC(C(=O)c2ccc3c(c2)OCO3)C1 (centres unmarked) | -39.8
O=C(NNC(=O)c1ccccc1F)c1ccc(-n2cncn2)c([N+](=O)[O-])c1 | 7.74
